The source of these data is ChEMBL document CHEMBL3988442, “University of Dundee, Small-Polar-MMV Screening Library” (2021).

For some of these results: Results with a measured potency or affinity are listed apart.

Set-up in all cases: scale not given: direction of the effect not stated beside the values
Test [1] has as its target Protein translocase subunit SecA (Escherichia coli (strain K12)) (UniProt P10408). The test can be described thus: Assay to Identify E. coli SecA ATPase Inhibitors. It counts as functional. Conditions: 30 µM.
Test [2] addresses T1, Ubiquitin-activating enzyme e1, putative (Leishmania donovani (strain BPK282A1)) (UniProt E9BSI1).
T1 sequence (whole entry): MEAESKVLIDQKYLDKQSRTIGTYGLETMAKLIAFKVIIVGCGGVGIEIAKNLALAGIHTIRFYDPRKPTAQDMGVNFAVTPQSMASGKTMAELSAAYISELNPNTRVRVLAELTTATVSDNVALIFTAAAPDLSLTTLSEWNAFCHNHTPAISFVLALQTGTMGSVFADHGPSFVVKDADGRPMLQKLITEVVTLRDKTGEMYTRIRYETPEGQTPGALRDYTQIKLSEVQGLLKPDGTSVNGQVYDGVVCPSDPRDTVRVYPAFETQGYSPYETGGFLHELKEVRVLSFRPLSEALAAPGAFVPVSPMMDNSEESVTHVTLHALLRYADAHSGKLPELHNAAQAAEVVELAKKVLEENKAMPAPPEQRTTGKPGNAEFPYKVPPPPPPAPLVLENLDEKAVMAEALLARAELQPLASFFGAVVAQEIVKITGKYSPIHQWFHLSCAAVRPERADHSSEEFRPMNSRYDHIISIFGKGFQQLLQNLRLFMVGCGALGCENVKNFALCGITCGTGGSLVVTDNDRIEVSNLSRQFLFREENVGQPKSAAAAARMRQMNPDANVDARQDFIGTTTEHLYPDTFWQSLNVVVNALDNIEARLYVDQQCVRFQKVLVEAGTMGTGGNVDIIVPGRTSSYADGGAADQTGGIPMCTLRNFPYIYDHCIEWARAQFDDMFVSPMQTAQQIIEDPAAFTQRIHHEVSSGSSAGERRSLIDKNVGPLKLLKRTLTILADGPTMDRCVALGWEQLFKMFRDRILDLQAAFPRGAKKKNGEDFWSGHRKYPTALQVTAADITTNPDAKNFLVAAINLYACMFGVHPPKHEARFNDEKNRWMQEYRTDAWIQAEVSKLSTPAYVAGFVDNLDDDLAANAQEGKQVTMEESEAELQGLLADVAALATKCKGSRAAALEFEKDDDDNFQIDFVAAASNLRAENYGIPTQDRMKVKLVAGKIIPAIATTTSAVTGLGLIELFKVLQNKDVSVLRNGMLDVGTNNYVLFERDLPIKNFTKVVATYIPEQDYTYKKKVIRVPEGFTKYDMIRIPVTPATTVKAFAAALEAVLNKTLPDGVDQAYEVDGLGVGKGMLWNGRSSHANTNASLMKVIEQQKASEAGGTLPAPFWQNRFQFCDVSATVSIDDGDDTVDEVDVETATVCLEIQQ
Kind of test: Leishmania donovani Ubiquitin Activating Enzyme (LdE1). It counts as functional. Conditions: 30 µM.

In test [3] the target is AMP-activated protein kinase, AMPK (Homo sapiens) (UniProt P54646+O43741+P54619+Q9UGJ0+Q9Y478+Q13131+Q9UGI9). Kind of test: AMP-dependent Kinase enzyme assay. An in vitro enzyme assay that detects ADP turnover that is directly proportional to AMPK activity. This uses naive AMPK that is activated during the assay with MK-8722. It counts as functional. The settings on record: 30 µM.

Test [4] deals with Sialic acid-binding Ig-like lectin 9 (Homo sapiens) (UniProt Q9Y336). Kind of test: Hs-Siglec9 ALPHAscreen SOP 20170721. The settings on record: 10 µM. For orientation: Alpha assays give light when donor and acceptor beads are brought close together.
In another test the test system is Trypanosoma cruzi. The test can be described thus: Trypanosoma cruzi phosphomannomutase and mannose-1-phosphate guanylyltransferase assay. It counts as functional. The settings on record: 10 µM.
The target in test [5] is T2, Arginase-2, mitochondrial (Homo sapiens) (UniProt P78540).
T2 sequence (whole entry): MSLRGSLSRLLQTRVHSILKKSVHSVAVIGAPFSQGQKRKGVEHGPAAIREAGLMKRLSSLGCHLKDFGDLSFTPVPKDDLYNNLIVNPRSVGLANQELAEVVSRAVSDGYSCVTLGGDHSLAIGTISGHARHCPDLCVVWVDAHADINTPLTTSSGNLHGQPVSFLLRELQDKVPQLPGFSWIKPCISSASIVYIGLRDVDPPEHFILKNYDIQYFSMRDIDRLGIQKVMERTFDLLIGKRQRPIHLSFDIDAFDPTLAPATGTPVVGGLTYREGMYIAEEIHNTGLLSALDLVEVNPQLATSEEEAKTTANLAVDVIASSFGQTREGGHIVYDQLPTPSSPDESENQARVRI
The test can be described thus: in vitro enzyme assay to detect the production of urea directly proportional to the activity of Arginase II. Note: in the data most compounds retested in dose-response had high values. It is filed as functional. The settings on record: 33.3 µM.

In test [6] the target is T3, Proteasome subunit beta (Trypanosoma cruzi) (UniProt O96673).
T3 sequence (whole entry): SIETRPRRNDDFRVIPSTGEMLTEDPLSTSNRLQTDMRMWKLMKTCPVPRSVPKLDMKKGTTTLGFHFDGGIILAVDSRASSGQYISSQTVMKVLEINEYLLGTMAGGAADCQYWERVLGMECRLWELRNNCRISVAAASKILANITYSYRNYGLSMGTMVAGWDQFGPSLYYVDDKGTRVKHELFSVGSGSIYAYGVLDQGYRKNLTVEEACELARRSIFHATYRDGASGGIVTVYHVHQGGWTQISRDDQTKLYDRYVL
The test can be described thus: Trypanosoma cruzi proteasome chymotrypsin-like activity (TcProtChymo) assay. Note: in the data most compounds retested in dose-response had high values. It counts as functional. Conditions: 9.37 µM.

For another test, the species on record is Homo sapiens. The test can be described thus: To identify inhibition of the IFN signalling (Jak-Stat) pathway via expression of an eGFP reporter gene under the control of an IFN-stimulated response element (ISRE) containing MxA promoter. It counts as functional. Conditions: 30 µM. Background: Reporter assays use an easily measured gene product as a stand-in for the process of interest.

Test [7] concerns the target T4, Tyrosyl-tRNA synthetase, putative (Trypanosoma cruzi (strain CL Brener)) (UniProt Q4DSP6).
T4 sequence (whole entry): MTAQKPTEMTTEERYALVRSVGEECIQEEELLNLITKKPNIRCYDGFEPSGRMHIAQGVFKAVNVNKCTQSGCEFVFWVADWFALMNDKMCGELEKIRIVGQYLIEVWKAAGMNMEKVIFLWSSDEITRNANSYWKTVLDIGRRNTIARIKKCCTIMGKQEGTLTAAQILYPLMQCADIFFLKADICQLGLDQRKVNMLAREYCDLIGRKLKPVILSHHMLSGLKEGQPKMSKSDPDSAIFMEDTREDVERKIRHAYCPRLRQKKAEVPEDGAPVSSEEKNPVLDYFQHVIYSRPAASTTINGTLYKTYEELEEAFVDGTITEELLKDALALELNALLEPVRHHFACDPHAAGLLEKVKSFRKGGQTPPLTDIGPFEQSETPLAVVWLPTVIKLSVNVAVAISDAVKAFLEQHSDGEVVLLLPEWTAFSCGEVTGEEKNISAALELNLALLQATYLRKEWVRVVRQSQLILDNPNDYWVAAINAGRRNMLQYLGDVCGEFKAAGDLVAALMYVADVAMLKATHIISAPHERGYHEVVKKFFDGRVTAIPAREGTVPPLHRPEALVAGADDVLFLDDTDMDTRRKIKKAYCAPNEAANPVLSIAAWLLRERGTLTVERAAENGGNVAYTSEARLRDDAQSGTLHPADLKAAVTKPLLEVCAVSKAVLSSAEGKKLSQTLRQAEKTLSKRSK
The test can be described thus: Trypanosoma cruzi tyrosyl tRNA synthetase (TcYRS) _High Tyrosine SOP. Note: in the data most compounds retested in dose-response had high values. It is filed as functional. The settings on record: 30 µM.

Test [8] addresses T4, Tyrosyl-tRNA synthetase, putative (Trypanosoma cruzi (strain CL Brener)). Kind of test: Trypanosoma cruzi tyrosyl tRNA synthetase (TcYRS) SOP. It is filed as functional. The settings on record: 30 µM.
Test [9] addresses Chromo domain-containing protein 1 (Saccharomyces cerevisiae (strain ATCC 204508 / S288c) (Baker's yeast)) (UniProt P32657). Kind of test: ScCHD-1 Enzyme Inhibition Assay. Note: in the data most compounds retested in dose-response had high values. The settings on record: 30 µM. It is filed as functional.

Sequence of Chromo domain-containing protein 1 (Saccharomyces cerevisiae (strain ATCC 204508 / S288c) (Baker's yeast)) (P32657 whole entry, the tested form may be a part): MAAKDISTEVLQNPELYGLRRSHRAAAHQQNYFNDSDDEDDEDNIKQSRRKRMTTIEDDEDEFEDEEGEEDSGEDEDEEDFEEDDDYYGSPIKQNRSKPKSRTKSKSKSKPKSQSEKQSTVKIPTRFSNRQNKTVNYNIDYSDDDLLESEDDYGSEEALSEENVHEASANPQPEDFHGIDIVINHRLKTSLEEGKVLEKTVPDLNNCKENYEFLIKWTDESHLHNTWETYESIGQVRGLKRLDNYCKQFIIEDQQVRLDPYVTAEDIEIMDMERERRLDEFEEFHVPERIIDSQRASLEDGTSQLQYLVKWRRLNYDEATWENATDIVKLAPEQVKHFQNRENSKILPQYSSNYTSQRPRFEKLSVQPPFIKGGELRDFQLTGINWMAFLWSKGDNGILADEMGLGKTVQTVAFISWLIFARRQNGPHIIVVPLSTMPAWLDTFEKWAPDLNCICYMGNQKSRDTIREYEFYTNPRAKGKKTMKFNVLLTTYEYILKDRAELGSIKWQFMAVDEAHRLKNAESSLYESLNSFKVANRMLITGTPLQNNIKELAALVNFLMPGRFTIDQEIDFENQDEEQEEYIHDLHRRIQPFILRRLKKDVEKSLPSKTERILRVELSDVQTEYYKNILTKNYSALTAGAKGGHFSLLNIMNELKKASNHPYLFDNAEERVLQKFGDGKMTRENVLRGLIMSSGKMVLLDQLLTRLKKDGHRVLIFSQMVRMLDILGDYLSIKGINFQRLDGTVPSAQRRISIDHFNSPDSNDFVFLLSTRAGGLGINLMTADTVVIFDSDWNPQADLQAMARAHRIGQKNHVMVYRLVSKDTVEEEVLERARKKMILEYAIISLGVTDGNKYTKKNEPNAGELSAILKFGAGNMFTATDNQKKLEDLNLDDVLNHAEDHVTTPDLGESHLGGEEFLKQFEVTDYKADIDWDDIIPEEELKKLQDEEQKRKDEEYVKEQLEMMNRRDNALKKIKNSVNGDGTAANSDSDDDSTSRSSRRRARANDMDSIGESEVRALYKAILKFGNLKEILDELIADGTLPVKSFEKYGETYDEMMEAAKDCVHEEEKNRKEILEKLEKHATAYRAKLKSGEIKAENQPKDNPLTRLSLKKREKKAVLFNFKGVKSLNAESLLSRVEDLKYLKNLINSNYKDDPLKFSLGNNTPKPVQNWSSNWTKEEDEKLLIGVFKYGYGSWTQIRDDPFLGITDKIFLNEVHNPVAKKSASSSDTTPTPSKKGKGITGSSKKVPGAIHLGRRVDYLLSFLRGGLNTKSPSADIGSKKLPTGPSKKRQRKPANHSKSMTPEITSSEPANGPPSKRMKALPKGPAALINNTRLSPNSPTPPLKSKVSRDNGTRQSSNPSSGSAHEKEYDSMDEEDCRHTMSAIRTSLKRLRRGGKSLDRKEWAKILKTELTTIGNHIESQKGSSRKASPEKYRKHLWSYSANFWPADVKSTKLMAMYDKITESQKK
Sequence of Sialic acid-binding Ig-like lectin 9 (Homo sapiens) (Q9Y336 whole entry): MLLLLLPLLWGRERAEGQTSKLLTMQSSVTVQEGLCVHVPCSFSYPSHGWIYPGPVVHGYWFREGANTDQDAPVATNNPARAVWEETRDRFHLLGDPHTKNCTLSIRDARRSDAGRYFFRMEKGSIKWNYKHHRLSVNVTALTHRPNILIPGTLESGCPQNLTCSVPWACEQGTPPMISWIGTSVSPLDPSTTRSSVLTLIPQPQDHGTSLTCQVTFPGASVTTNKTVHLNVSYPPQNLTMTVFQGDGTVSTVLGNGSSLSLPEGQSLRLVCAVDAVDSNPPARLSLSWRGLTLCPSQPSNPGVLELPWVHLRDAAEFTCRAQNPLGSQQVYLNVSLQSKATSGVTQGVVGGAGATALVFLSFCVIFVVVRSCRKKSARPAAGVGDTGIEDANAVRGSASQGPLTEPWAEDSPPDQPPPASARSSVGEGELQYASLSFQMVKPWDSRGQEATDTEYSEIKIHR
Sequence of Protein translocase subunit SecA (Escherichia coli (strain K12)) (P10408 whole entry): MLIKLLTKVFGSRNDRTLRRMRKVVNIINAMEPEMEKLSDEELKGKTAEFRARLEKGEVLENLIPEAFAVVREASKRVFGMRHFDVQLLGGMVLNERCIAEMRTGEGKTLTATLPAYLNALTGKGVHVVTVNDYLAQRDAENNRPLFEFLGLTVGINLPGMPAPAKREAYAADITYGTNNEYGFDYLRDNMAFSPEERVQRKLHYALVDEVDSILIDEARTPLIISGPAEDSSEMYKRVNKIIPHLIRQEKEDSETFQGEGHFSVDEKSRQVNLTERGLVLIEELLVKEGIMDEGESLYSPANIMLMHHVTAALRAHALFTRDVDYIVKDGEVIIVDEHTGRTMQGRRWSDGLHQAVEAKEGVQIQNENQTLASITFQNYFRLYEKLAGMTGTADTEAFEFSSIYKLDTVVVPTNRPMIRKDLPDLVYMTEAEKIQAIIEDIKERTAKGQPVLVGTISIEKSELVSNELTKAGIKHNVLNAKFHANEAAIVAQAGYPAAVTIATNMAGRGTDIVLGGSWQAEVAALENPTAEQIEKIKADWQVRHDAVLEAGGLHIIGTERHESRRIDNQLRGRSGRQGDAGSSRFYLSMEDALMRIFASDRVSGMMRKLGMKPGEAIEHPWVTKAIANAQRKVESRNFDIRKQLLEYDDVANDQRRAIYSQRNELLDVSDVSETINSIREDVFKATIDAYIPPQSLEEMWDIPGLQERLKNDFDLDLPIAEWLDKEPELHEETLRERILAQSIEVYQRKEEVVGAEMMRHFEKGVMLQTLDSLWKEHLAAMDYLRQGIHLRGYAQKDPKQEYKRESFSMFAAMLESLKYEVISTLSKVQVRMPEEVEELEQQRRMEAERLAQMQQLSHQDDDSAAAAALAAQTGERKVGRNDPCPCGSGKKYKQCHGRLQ

On to `CN(C)Cc1nn(C)c2c1CCN(S(=O)(=O)c1cccs1)C2`, for which the Percent Effect is -0.0797% in test [1]; 13% in [2]; 2.64% in test [3]; -2.7% in test [4]; 1.48% in the test on Trypanosoma cruzi; 3.23% in test [5]. Moreover, the Percent Effect in test [6] was 5.57%; in the test listed under Homo sapiens, 14.8%; in [7], 8.47%; in test [8], 8.97%; in [9] it was -7.57%.
Consider `Cn1cc(-c2cnc(N3CCOCC3)nc2)cc1C(=O)N1CCOCC1`, for which the Percent Effect in test [1] was -2.41%; in [2] it was 13.3%; in test [3] it was 7.42%; in test [4] it was 1.64%; in the test with Trypanosoma cruzi, -0.984%; in [5] it was 2.56%. For the same compound, the Percent Effect in test [6] was 1.32%; in the test listed under Homo sapiens, 23.2%; in test [7], 6.38%; in test [8], 14.1%; in test [9], -9.55%.
`O=C([C@@H]1C[C@H]2[C@H](CCN2Cc2nccs2)O1)N1CCOCC1`: the Percent Effect is -0.787% in test [1]; 8.11% in test [2]; 1.14% in test [3]; -3.79% in test [4]; -2.15% in the test on Trypanosoma cruzi; 0.833% in test [5]. The Percent Effect in [6] came out at 19%; in the test filed under Homo sapiens, 11.3%; in test [7] it was 10.9%; in test [8], 13.4%; in test [9], 8.93%.
Regarding `CC(O)CN1CCN(C(=O)c2cnn(-c3ccc(Cl)cc3)c2)CC1` (stereo unspecified), the Percent Effect is -8.22% in test [1]; 5.33% in test [2]; -3.17% in test [3]; 23.3% in test [4]; 6.13% in the test with Trypanosoma cruzi; 5.21% in test [5]. Moreover, the Percent Effect is 11% in test [6]; 7.52% in the test listed under Homo sapiens; 1.64% in test [7]; 8.64% in test [8]; -3.32% in test [9].
`CNS(=O)(=O)c1ccc(CNC(=O)NCC2CCCO2)cc1` (stereo unspecified): the Percent Effect in test [1] was -5%; in test [2], 13%; in [3], 16.9%; in test [4] it was -9.06%; with Trypanosoma cruzi it was 1.67%; in test [5] it was -2.74%. Further, the Percent Effect in [6] is 12.8%; in the test listed under Homo sapiens it was 14.9%; in test [7], 0.952%; in [8], 18.8%; in [9], -17.3%.
As for `Cc1occc1C(=O)N1CCC2(CCN(Cc3nccs3)C2)CC1`, the Percent Effect in test [1] was -3.24%; in [2], 2.6%; in test [3] it was 0.489%; in test [4], 3.8%; in the test on Trypanosoma cruzi, 3.83%; in test [5], -8.28%. Further, the Percent Effect in [6] is -1.66%; in the test filed under Homo sapiens it was -23.6%; in [7] it was 0%; in test [8], -3.7%; in [9], 6.12%.
In the case of `Cc1cc(C)n(C2CCCN(C(=O)c3cnc4onc(C)c4c3)C2)n1` (stereo unspecified), the Percent Effect was -2.86% in test [1]; 5.2% in test [2]; 2.66% in test [3]; 12.3% in test [4]; -1.08% in the test with Trypanosoma cruzi; 4.84% in [5]. The Percent Effect was 4.77% in test [6]; 38.1% in the test filed under Homo sapiens; 1.91% in test [7]; 9.41% in [8]; -15.5% in test [9].
As to `O=C(CCNC(=O)c1ccccc1N1CCOCC1)NC1CCCC1`, the Percent Effect in test [1] is -4.31%; in test [2] it was 16.4%; in test [3], -6.31%; in [4], 6.63%; in the test on Trypanosoma cruzi, 4.76%; in test [5], -0.798%. Moreover, the Percent Effect in test [6] was 13.1%; in the test listed under Homo sapiens, -7.41%; in test [7], 8.33%; in test [8], 21%; in test [9] it was -9.11%.
Regarding `NC(=O)c1cccc(CC2CCN(C(=O)CCCN3CCOCC3)C2)c1` (stereo unspecified), the Percent Effect was -2.51% in [1]; -2.74% in test [2]; 4.39% in [3]; -12.6% in test [4]; -1.18% in the test on Trypanosoma cruzi; -2.27% in [5]. The Percent Effect in test [6] is -3.02%; in the test listed under Homo sapiens, 6.37%; in test [7], 2.15%; in [8], 2.5%; in test [9], -1.16%.
For `CCn1cc(N2Cc3nc(N4CCN(C)CC4)ncc3C2=O)cn1`, the Percent Effect is -4.57% in test [1]; 4% in test [2]; 4.85% in [3]; 8.98% in test [4]; -1.97% in the test on Trypanosoma cruzi; -13.2% in [5]. Also, the Percent Effect in [6] is 15.2%; in the test listed under Homo sapiens, -0.771%; in test [7] it was 6.35%; in [8], 12.8%; in test [9], -11.9%.
`COC(=O)c1cc(OCC2CCC2)cc(C(=O)N[C@@H]2CNCC[C@H]2O)c1`: the Percent Effect in test [1] is -7.97%; in [2], 0%; in test [3], -18.2%; in test [4], 10.2%; in the test with Trypanosoma cruzi, -0.392%; in test [5], -2.73%. The Percent Effect in test [6] is 4.44%; in the test filed under Homo sapiens it was 36%; in test [7], 0%; in test [8], 0%; in test [9], -7.21%.
